# The panel holds about 83,000 compounds, 20% with a hit somewhere; the sample as a whole holds those more often.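 Assay: single dose, 48 h. Readout: percent growth (0 = no net growth; negative = cell death). Active: <10.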 A number with no mark means an inactive call. Activity calls are given as the source filed them.
# System: CAKI-1 renal
# Assay: NCI-60 one-dose screen, 48 h (100 = growth as untreated, 0 = no growth, -100 = all killed)
# Conditions: 10 µM unless noted
row,SMILES,growth
1,Cc1ccc2c(C(C[N+](=O)[O-])c3ccccc3)c(-c3ccccc3)[nH]c2c1 (stereo not drawn),21.5% [9.5 µM]
2,O=C1c2cccc3cccc(c23)C(=O)N1CCCCCN1CCN(CCCCCOc2ccc(-c3nc4ccc(N5CCOCC5)cc4[nH]3)cc2)CC1,59.4%
3,COc1ccc(/C=C(\C#N)C(=O)Nc2cccc(Nc3nc(SC)nc(-c4cccc([N+](=O)[O-])c4)c3C#N)c2)cc1OC,92.7%
4,O=C1Nc2ccc(Br)cc2C12Oc1ccccc1C1CC(c3ccc(F)cc3)=NN12 (stereo not drawn),78.7%
5,CSc1nc(-c2cccc(NC(=O)CCl)c2)c(C#N)c(=O)n1C,83.7%
6,Oc1cccc2ccc(N/N=C/c3cc(CN4CCOCC4)c(O)c4ncccc34)nc12,11.5%
7,CC(C)(C)c1cc(C(C)(C)C)cc(S(=O)(=O)Nc2cc3ccccc3cc2C(=O)NCCN)c1,64%
8,COc1ccc(/C=C/c2nc3ccccc3nc2/C=C/c2ccc(OC)cc2)cc1,86.4%
9,COc1cc(/C=C/c2cc(/C=C/c3ccc(O)c(OC)c3)n(-c3c(Cl)cccc3Cl)c(=O)n2)ccc1O,63.2%
10,Cc1cc(C)nc(SC2=C(Nc3cc(Cl)ccc3O)C(=O)N(Cc3ccccc3)C2=O)n1,99.7% [30 µM]
11,CC(C)(C)CC(C)(C)c1ccc(OCCOCC[N+](C)(C)Cc2ccccc2)cc1,97.3%
12,O=C(NCCN1CCOCC1)Nc1ccc(-c2cc3c(Nc4ccc(Oc5cccc(C(F)(F)F)c5)c(Cl)c4)ncnc3s2)cc1,8.01% (active)
13,NNCCc1ccc(NC(=O)CCCc2ccc(/C=C/C(=O)NO)cc2)cc1,93.6%
14,COc1ccc(C2CC(c3ccc(Cl)cc3)=NN2/C=C2\SC(=S)N(NC(=O)Cc3ccccc3Nc3c(Cl)cccc3Cl)C2=O)cc1 (stereo not drawn),62.8%
15,CCCSc1ccc2nc(NC(=O)OC)[nH]c2c1,55%
16,CCCN1CCN(c2ccc3nc(-c4ccc5nc(-c6ccc(OCC)cc6)[nH]c5c4)[nH]c3c2)CC1,49.3%
17,CCn1c(O)c(/C=N/NC(=O)C(C)c2ccc(CC(C)C)cc2)sc1=S (stereo not drawn),35.1%
18,CN1CCN(CCCOc2cccc3nc(Nc4cc(Cl)cc(Cl)c4)ccc23)CC1,30.7%
19,O=C(CCN1C(=O)/C(=C/c2ccc(Cl)cc2)SC1=S)NCCCN1CCOCC1,94.4%

row,SMILES,growth
1,c1ccc(Cn2cc(-c3nc4ccccc4s3)c3cccnc32)cc1,92.9%
2,O=C1c2cccc3cccc(c23)C(=O)N1CCCCN1CCN(CCCCOc2ccc(-c3nc4ccc(N5CCOCC5)cc4[nH]3)cc2)CC1,79.8%
3,COc1cc(C2CC(=O)c3ccccc3N2)cc(OC)c1OC (stereo not drawn),93.4%
4,O=C1c2cc3c(cc2-c2c1c1ccc(F)cc1c(=O)n2C[C@H](O)[C@H](O)[C@H](O)CO)OCO3,-20.6% (active)
5,Cc1[nH]c(-c2ccc3cc[nH]c3c2)c2c1C(=O)CCCC2,11.9%
6,O=C(O)c1c(=O)cccc2ssc12,68.5%
7,O=C1c2cc3c(cc2-c2c1c1ccc(Cl)cc1c(=O)n2CCCN1CCOCC1)OCO3,21.4%
8,Cn1cc(-c2nonc2-c2c[nH]c3ccccc23)c2cccnc21,39.3%
9,CCCCN(CCCC)CCCn1c(-c2ccccc2)ccc1-c1ccccc1,59.8%
10,CC1=CC(=NN=c2cc(C)n([O-])c(C)c2)C=C(C)[N+]1=O,98.2%
11,CN(C)S(=O)(=O)c1ccc(S(=O)(=O)Nc2cccc(Cl)c2N2CCCCC2)cc1,31.6%
12,Cc1cn2c(/C=C3/C(=O)Nc4c3ccc3ccccc43)c(C(F)(F)F)nc2s1,34.3%
13,Oc1cccc(-c2nc(N3CCOCC3)c3c4c(sc3n2)CCCC4)c1,69.8%
14,COc1ccc(S(=O)(=O)N2CCCCC2)cc1NC(=O)c1[nH]c(C)c2c1CCCCC2=O,11.4%
15,Cc1cc(C)nc(SC2=C(Nc3cccc(Cl)c3)C(=O)N(Cc3ccccc3)C2=O)n1,66% [30 µM]
16,C#Cc1cccc(NC(=O)c2ccccc2NC(=O)CCl)c1,87.9% [8.25 µM]
17,C=C(C)[C@@H]1CC[C@]2(C(=O)OC)CC[C@]3(C)[C@H](CC[C@@H]4[C@@]5(C)C/C(=C/c6ccc(OC)cc6)C(=O)C(C)(C)[C@@H]5CC[C@]43C)[C@@H]12,90.5%
18,N#Cc1c(-c2ccc(Cl)cc2)nc(N=Nc2c(O)[nH]c3ccc(Cl)cc23)nc1N1CCOCC1,85.2%
19,CN1CCN(CCCOc2cccc3nc(Nc4ccc(Cl)c(F)c4)ccc23)CC1,56.2%

# Reference: PubChem BioAssay (NCI)
